Experimental data reported in PubChem BioAssay (NCI).
The panel holds about 83,000 compounds, 20% with a hit somewhere; the sample as a whole holds those more often.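 Single-concentration screen, 48 h exposure, 96-well plates. Endpoint: percent growth. Below 10 = active.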 Values without a mark were called inactive. Calls of active or inactive are those of the source.

Columns and labels:
Test in all cases: NCI-60 one-dose screen, 48 h (100 = growth as untreated, 0 = no growth, -100 = all killed)
Settings in all cases: 10 µM unless noted
HCT-15 colon = system: HCT-15 colon
HT29 colon = system: HT29 colon
SNB-75 CNS = system: SNB-75 CNS
SNB-19 CNS = system: SNB-19 CNS
U251 CNS = system: U251 CNS
PC-3 prostate = system: PC-3 prostate
SK-MEL-5 melanoma = system: SK-MEL-5 melanoma
UACC-62 melanoma = system: UACC-62 melanoma
LOX IMVI melanoma = system: LOX IMVI melanoma
SK-MEL-28 melanoma = system: SK-MEL-28 melanoma

Compound | growth (HCT-15 colon) | growth (HT29 colon) | growth (SNB-75 CNS) | growth (SNB-19 CNS) | growth (U251 CNS) | growth (PC-3 prostate) | growth (SK-MEL-5 melanoma) | growth (UACC-62 melanoma) | growth (LOX IMVI melanoma) | growth (SK-MEL-28 melanoma)
COc1cc(OC)c2c(=O)cc(-c3ccccc3)oc2c1 | 105% | 97.1% | 91.8% | 94.3% | 92.2% | 81.1% | 95.9% | 77.7% | 97.5% | 106%
CCOC(=O)CSSCC(=O)OCC | 102% | 112% | 94.4% | 108% | 98.4% | 100% | 99.8% | 98.4% | 111% | 107%
CCC(C)(C)c1ccc(OCCCCCCN2CCNCC2)cc1 | -36.1% (active) | 8.87% (active) | 60.5% | 68.6% | 18.8% | 64.3% | 34.2% | 85.6% | -47.1% (active) | 74.2%
O=C(/C=C1\C(=O)N(Cc2ccc([N+](=O)[O-])cc2)c2ccccc21)c1ccc(OCCN2CCCC2)cc1 | 15.4% | 17.4% | 65.3% | 95.1% | 84.7% | 77% | 88.5% | 85.8% | 16.7% | 104%
CC#Cc1nc(Nc2cc(C)[nH]n2)c2ccccc2n1 | -0.521% [100 µM] (active) | 2.45% [100 µM] (active) | -14.3% [100 µM] (active) | 43% [100 µM] | -25.5% [100 µM] (active) | -28.8% [100 µM] (active) | -71.9% [100 µM] (active) | -84.1% [100 µM] (active) | -58.5% [100 µM] (active) | 40.5% [100 µM]
CC(=O)Nc1nc(C)c(C(=O)N/N=C/c2cccs2)s1 | 101% | 95% | 72% | 96.8% | 98.6% | 101% | 97.7% | 80.1% | 93.2% | 95.5%
COc1ccc(-n2nnnc2-c2cn[nH]c2C(F)(F)F)cc1 | 110% | 93.1% | 102% | 101% | 94.8% | 105% | 94.4% | 83.6% | 95.6% | 96.2%
CC(C)(C)C(=O)OCOP(=O)(OCOC(=O)C(C)(C)C)C1CC(O)N(O)C1=O (stereo not given) | 34.7% | 6.67% (active) | 51.2% | 16.1% | 6.74% (active) | 58.9% | 58.4% | 9.68% (active) | 30.4% | 8.22% (active)
Cc1ccc(S(=O)(=O)Nc2cccc(Cn3c(=O)[nH]c4ccc(Oc5ncccn5)cc4c3=O)c2)cc1 | 91% | 65.1% | 78.9% | 57.4% | 79.1% | 52% | 53.8% | 34.7% | 64.5% | 66.7%
COc1cc(NC(=O)CSc2nc3ccc(Cl)cc3c(=O)n2-c2ccc(F)cc2)cc(OC)c1OC | 84.5% | 97.9% | 72.6% | 82.2% | 82.1% | 73% | 73.9% | 71.3% | 73.5% | 95.4%
C[C@@H](c1ccc2c(c1)[nH]c1ccc(Cl)cc12)c1nc2ccc(Cl)cc2[nH]1 | 90.1% | 97.2% | 74.2% | 91.7% | 92.1% | 84.4% | 95% | 76.6% | 85.4% | 99.8%
N=c1c2c(=O)n3c(nc2nc2sc4ccc(Cl)cc4n12)-c1ccccc1Sc1ccccc1-3 | 13.6% | 26.8% | 18.6% | 30.5% | 24.7% | 11.2% | -2.17% (active) | -26% (active) | 24.2% | 29.3%
COc1ccc2c(N)ncc(C#Cc3cc(C(=O)Nc4ccc(CN5CCN(C)CC5)c(C(F)(F)F)c4)cnc3C)c2c1 | -76.2% (active) | -78.3% (active) | -11.1% (active) | -82.2% (active) | -92.2% (active) | -69.4% (active) | -51.4% (active) | 28.2% | -71.4% (active) | -80.2% (active)
O=S(=O)(O)CCI | 108% | 116% | 98% | 102% | 110% | 95.7% | 91.2% | 101% | 97.8% | 113%
CC(=O)CCS(=O)c1ccccc1 (stereo not given) | 110% | 97.8% | 96% | 98.2% | 97.2% | 94.6% | 102% | 99.6% | 97.1% | 109%
CC[C@H](Nc1ncnc2nc[nH]c12)c1nc2cccc(NCc3ccc(C(=O)NO)nc3)c2c(=O)n1-c1ccccc1 | 97.1% | 66.6% | 5.43% (active) | 26% | 23.6% | 23% | 80.2% | 20.5% | 23.1% | 57.6%
c1cc[c]([Bi]([c]2ccccc2)[c]2ccccc2)cc1 | 103% | 112% | 76.9% | 102% | 99.6% | 85.2% | 97.8% | 94.6% | 98.6% | 102%
O=C(O)CS(=O)c1ccc(Cl)cc1 (stereo not given) | 95.9% | 105% | 103% | 104% | 99.7% | 110% | 102% | 111% | 91% | 105%
CNc1nc2ncn(C)c2c(=O)[nH]1 | 74% | 98% | 81.3% | 113% | 97.3% | 100% | 101% | 78.3% | 71.6% | 103%
Cc1cc(CSc2ccc(Cl)cc2)ccc1N | 98.3% | 106% | 87.3% | 84.3% | 78.6% | 76.5% | 103% | 90.5% | 98.6% | 111%
COc1ccc(C2=C/C(=C\c3ccc(Cl)cc3)C(=O)NN2C(=S)NN)cc1 | 104% | 109% | 61.2% | 103% | 104% | 92.3% | 97.7% | 86.6% | 101% | 113%
CCOC(=O)CCCCCCCCC(=O)OCC | 117% | 109% | 102% | 103% | 97.2% | 101% | 107% | 102% | 96.9% | 110%
COc1ccc(-c2nc(SCC(C)C)nc(Nc3ccc(C)cc3)c2C#N)cc1 | 84.8% | 82.9% | 60.6% | 78.4% | 21.2% | 86.1% | 86.1% | 102% | 73.9% | 94.6%
O=C1CCNC1 | 101% | 106% | 100% | 102% | 87.4% | 95.7% | 104% | 103% | 113% | 102%
O=C1N/C(=N\c2nnc(-c3ccc(O)cc3)s2)S/C1=C\c1ccccc1O | 93.3% | 115% | 78.5% | 93.8% | 101% | 87% | 99.7% | 97.6% | 93% | 106%
Nc1cc(N)c2nc(NCCc3ccc(Cl)c(Cl)c3)cnc2c1 | 90% | 41.7% | 57.9% | 66% | 7.5% (active) | 43.9% | 37.2% | 33.7% | 39.7% | 104%
